Some of the results follow. Inconclusive results are not listed. The source made the active and inactive calls. The call rests on the fitted dose curve; in most records, active means well fitted inhibition curve with a large enough effect; inconclusive means small, poorly fitted or top-dose-only effect; inactive means flat fitted curve, though single readings scatter.
Target: Fructose-bisphosphate aldolase A (Oryctolagus cuniculus) (UniProt P00883)
Assay: qHTS Assay for Inhibitors of Fructose-1,6-bisphosphate Aldolase from Giardia Lamblia: Rabbit FBPA Selectivity (AID 2794); further: nearly all actives have a fitted effect of over 60% in size
Conditions: Rabbit muscle FBPA enzyme inhibition, selectivity counter-screen; series mostly up to 57.5 µM
From the text: NIH Chemical Genomics Center [NCGC]
NIH Molecular Libraries Probe Production centers Network [MLPCN]
Assay Provider: Osnat Herzberg, University of Maryland
The objective of this project is to obtain compounds that inhibit Giardia lamblia growth. G. lamblia is a human pathogen which afflicts impoverished nations; it is the most common cause of outbreaks of diarrhea in the United States. During the course of our study of potential drug targets in Giardia, we have identified the Class II (Zn2+ functions in electrophilic catalysis) fructose-1,6-bisphosphate aldolase (FBPA) as an excellent candidate for drug targeting. FBPA is a key glycolytic pathway enzyme, essential for G. lamblia survival. The human FBPA belongs to the Class I aldolases, which have a different substrate binding site structure and a radically different catalytic mechanism (employing a lysine-Schiff base intermediate). Therefore, affinity-based or mechanism-based inhibitors of the Giardia FBPA are expected not to interfere with the catalytic function of the human FBPA.
A glyceraldehyde-3-phosphate dehydrogenase/triose phosphate isomerase/NAD/arsenate coupled assay was adapted to the 1536-well HTP format for use in the primary screen. This was done by coupling it to a diaphorase/resazurin/resorufin reaction that can be monitored by fluorescence (excitation, 544 nm; emission, 590 nm). Compounds identified in this screen will be further evaluated by coupling the glycerol-3-phosphate/triose phosphate isomerase/NADH assay to a phenazine methosulfate/tetranitroblue tetrazolium color reaction. False positives due to the dehydrogenases and diaphorase inhibition will be eliminated, and selectivity assay will triage inhibitors of mammalian triose phosphate isomerase and the Class I FBPA. G. lamblia FBPA inhibitors identified by the in vitro analyses will be examined for growth inhibition of Giardia trophozoites, and for cytotoxicity in human cells.
This assay addresses whether hits in the primary screen are selective for […] FBPA, by using rabbit FBPA enzyme in the protocol.
Step,Parameter,Value,Description
1,Coupling enzyme reagent,2 uL,glyceraldehyde-3-phosphate
2,Compound,23 nL,3.68 nM-57.5 uM final concentration
3,Time,10 min,RT Incubation
4,Substrate/detection Reagent,2 uL,Substrate + enzyme coupling system + AmpLite Red kit
5,Time,20 min,RT Incubation
6,Detector,525 nm/598 nm (Fluorescence),ViewLux Fluorescence Read (Read 1)
1,Medium-binding black solid-bottom Kalypsys plates. FRD or Kalypsys dispenser.
2,Compound Library (10 mM ,1:5 dilution). Pin-transferred for a [final] range of 3.68 nM-57.5 uM.
4,FRD or Kalypsys dispenser, 2 uL of reaction mixture. Bottle kept at 4C and covered in foil to protect from light.
6,ViewLux Protocol 1194; Excitation filter wheel A (525/20 Pol; BODIPY TMR FP), Emission filter wheel B (598/25 S; BODIPY TMR FP S).
Keywords: Fructose-bisphosphate aldolase, FBPA , Giardia lamblia , Giardia, HTS, Inhibitors

Chain of Fructose-bisphosphate aldolase A (Oryctolagus cuniculus) (P00883 whole entry, looked up): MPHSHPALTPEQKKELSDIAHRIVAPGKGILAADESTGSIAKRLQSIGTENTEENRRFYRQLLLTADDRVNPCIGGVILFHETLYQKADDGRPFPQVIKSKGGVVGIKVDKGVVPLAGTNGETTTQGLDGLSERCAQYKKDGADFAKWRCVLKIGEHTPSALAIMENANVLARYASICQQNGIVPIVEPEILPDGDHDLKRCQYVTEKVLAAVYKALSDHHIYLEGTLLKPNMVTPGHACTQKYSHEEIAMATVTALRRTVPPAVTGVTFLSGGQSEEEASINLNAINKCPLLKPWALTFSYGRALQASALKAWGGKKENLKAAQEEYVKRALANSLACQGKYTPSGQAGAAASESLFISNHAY

SMILES | outcome
CCc1ccc2c(c1)C1(NN=C(c3ccccc3)S1)C(=O)N2 (stereo not given) | inactive
O=c1nc(N/N=C/c2ccco2)cn[nH]1 | inactive
Cn1nnc(NC(=S)NC(=O)c2ccccc2)n1 | inactive
O=C(N/N=C/c1ccccn1)c1cccnc1 | inactive
COc1ccc(C(=O)NC(=S)N2CCCCC2c2cccnc2)cc1OC (stereo not given) | inactive
COC(=O)CC1=NN(c2nc(C)cc(C)n2)C(=O)C1 | inactive
O=C(O)Cn1c(Cc2ccccc2)nc2ccccc21 | inactive
Cn1c(=O)[nH]c(=O)c2c1[nH]c(=S)n2Cc1ccccc1 | inactive
Cc1ccc(C(=O)Nc2nnc(C3=COCCO3)o2)cc1C | inactive
CSc1n[nH]c(=S)n1N | inactive
Oc1[nH]c2ccc(Br)cc2c1N=Nc1nn[nH]n1 | inactive
Cc1cc(C)n(-c2ccc(Cl)c(C(=O)O)n2)n1 | inactive
COc1cc(CN2CCN(Cc3ccc(C)cc3)CC2)c([N+](=O)[O-])cc1OC | inactive
O=C(Nc1ccccc1Cl)O/N=C(/c1ccccc1)c1ccccn1 | inactive
CC(=O)NC1CCN(CC(=O)Nc2nccs2)CC1 | inactive
COc1ccc(CN2CCN(Cc3ccc(OC)c(OC)c3OC)CC2)cc1 | inactive
Cc1cnc(NC(=O)c2ccccn2)s1 | inactive
C=C(C)CNC(=S)N/N=C/c1ccccc1OCC(=O)O | inactive
CC1CCCN(S(=O)(=O)c2ccc(C(=O)Nc3nnc(-c4ccncc4)o3)cc2)C1 (stereo not given) | inactive
CN1C(=O)/C(=C\c2ccc(-c3ccccc3)o2)SC1=S | inactive

SMILES | outcome
Cc1csc(NC(=O)CN2CCCCCC2)n1 | inactive
Cc1nnc(N/N=C/c2ccccn2)[nH]c1=O | inactive
Cc1ccc(OCCCCc2c(C)n[nH]c2C)cc1 | inactive
C=CCNC(=S)/N=c1/ccccn1Cc1ccccc1 | inactive
O=S(=O)(c1ccc(NC(=S)NN=C(C2CC2)C2CC2)cc1)N1CCOCC1 | inactive
O=C1CCCN1CCCNC(=S)Nc1ccc(F)c(Cl)c1 | inactive
COc1ccc(OC)c(Nc2nc(-c3ccc(O)c(O)c3)cs2)c1 | inactive
CN(C)CCOc1ccc(Cl)cc1C(C)(C)C | inactive
CCN(CC(=O)Nc1ccc(S(=O)(=O)N2CCCC2)cc1)CC(=O)Nc1cccc(OC)c1 | inactive
O=C(CSc1cccc[n+]1[O-])c1ccc(-c2ccccc2)cc1 | inactive
O=C(CN1CCN(Cc2ccccc2)CC1)Nc1ccc(F)c(F)c1 | inactive
CCS(=O)(=O)c1cc([N+](=O)[O-])c(Sc2ccccc2N)s1 | inactive
Cc1cccc(C)c1OCCN1CCOCC1 | inactive
Oc1ccc2ccccc2c1N=Nc1nccs1 | inactive
Cc1cc(C)nc(N/N=C/c2ccc([N+](=O)[O-])o2)n1 | inactive
COc1ccc(N=Nc2c(-c3ccc(OC)cc3)[nH]oc2=O)cc1 | inactive
CCN1CCc2c(C#N)c(NCc3ccccc3)nc(NCCO)c2C1 | inactive
COc1ccc(Cl)cc1C(=O)NNC(=O)c1nc2nc(C)cc(C)n2n1 | inactive
Cc1cccc(-c2nnc(SCC(=O)O)n2Cc2ccccc2)c1 | inactive
C=CCc1cc(C)ccc1OCCCn1ccnc1 | inactive

Source: PubChem BioAssay (NCATS)
